# A selection: hits, their analogues and other compounds. The true share with any hit is near 3.5%.
# MITF primary: MITF inhibitors, primary screen, biochemical, AlphaScreen, human; Microphthalmia-associated transcription factor (Homo sapiens), O75030; AlphaScreen MITF homodimerization, bead proximity signal; inhibition, % at 2.6 µM; 0.91% of 650,000 active; AID 1259374, 2018; in the data active means inhibition above about 50%;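 further: 0% = vehicle wells with protein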
# FBW7 act: FBW7 E3 ligase activators, primary screen, biochemical, AlphaScreen, human; F-box/WD repeat-containing protein 7 (Homo sapiens), Q969H0; AlphaScreen FBW7–phospho-cyclin E peptide binding, activator screen; normalized activity (activation), % at 26.1 µM; 0.13% of 650,000 active; AID 1259310, 2017; in the data active means normalized activity above about 1.9%;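 further: purified mutant Fbw7 with reduced substrate affinity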
# GPR151 activ: activators of human GPR151, primary screen, cell-based, PathHunter beta-arrestin, luminescence; PathHunter beta-arrestin GPR151 cells; activation, % at 11.2 µM; 1% of 650,000 active; AID 1508602, 2020; in the data active means activation above about 4.9%;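 further: 0% = median of compound wells and 100% = cells with positive control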
# Target sequence (Q8TDV0 whole entry, looked up): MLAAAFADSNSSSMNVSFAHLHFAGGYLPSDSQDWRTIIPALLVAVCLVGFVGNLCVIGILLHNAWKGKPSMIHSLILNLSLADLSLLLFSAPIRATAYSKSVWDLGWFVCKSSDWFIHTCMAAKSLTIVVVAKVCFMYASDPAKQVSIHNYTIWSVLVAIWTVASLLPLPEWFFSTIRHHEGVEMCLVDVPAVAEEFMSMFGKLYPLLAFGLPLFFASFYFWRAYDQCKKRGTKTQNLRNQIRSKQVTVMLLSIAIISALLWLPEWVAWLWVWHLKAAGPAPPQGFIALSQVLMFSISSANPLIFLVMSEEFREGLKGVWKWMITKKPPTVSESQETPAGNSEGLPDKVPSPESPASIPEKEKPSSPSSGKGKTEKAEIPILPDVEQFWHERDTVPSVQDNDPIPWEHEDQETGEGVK
# TEAD-YAP block: TEAD-YAP interaction inhibition, primary screen, TEAD-YAP interaction inhibitor project, luminescence, HEK-TIYL cells; TEAD-Gal4/YAP UAS-luciferase luminescence; inhibition, % at 9.12 µM; 1.4% of 640,000 active; AID 1259422, 2018; in the data active means inhibition above about 32%;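 further: 0% = median of test compound wells and 100% = reference inhibitor wells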
# * hit, by the source's call.
SMILES,MITF primary,FBW7 act,GPR151 activ,TEAD-YAP block
Oc1ccc(Br)cc1C1CC(c2cccc(Br)c2)=NC(c2ccc(F)c(Br)c2)N1 (centres undefined),1,0,2,32*
COCCCNc1c(-c2ccc(Cl)cc2)c(=O)c1=O,-5,0,-1,48*
O=C(OCC(=O)c1cccc2ccccc12)c1cc2ccccc2oc1=O,3,0,-1,-58
COc1ccc(C(=O)c2sc3nc(C)ccc3c2N)cc1OC,-13,0,0,33*
CNC(=O)c1ncccc1Nc1cc(Nc2ccc(C(=O)N(C)C)cn2)ncc1C(F)(F)F,-2,0,0,72*
CC(=O)c1cccc(NC(=O)CSC2N=c3ccc([N+](=O)[O-])cc3=N2)c1 (centres undefined),71*,0,0,-1
COc1ccc(CN2CCN(S(=O)(=O)c3ccc(NC(C)=O)cc3)CC2)cc1OCc1ccccc1,46,0,1,35*
COc1ccc(-c2c(Nc3ccc(F)c(Cl)c3)c(=O)c2=O)cc1,72*,1,-2,-9
O=C(O)c1ccc2c(c1)C1C=CCC1C(c1ccncc1)N2 (centres undefined),56*,-2,0,-6
C=CCn1c(SCC(=O)Nc2cccc([N+](=O)[O-])c2)nnc1-c1ccccc1O,-8,0,1,31
CCOC(=O)c1c(NC(=O)c2cc(-c3cccs3)on2)sc(C(C)=O)c1C,-9,0,0,-1
COc1ccc(NS(=O)(=O)c2ccc(SC)cc2)cc1OC,-11,0,0,44*
N#Cc1cc2cc3c(cc2nc1SCC(=O)Nc1ccc2c(c1)OCO2)OCCO3,-10,0,0,2
Cc1[nH]c(=O)[nH]c(=O)c1CC(=O)OCC(C)C,0,0,-1,-5
Nc1nonc1-c1nc2ccccc2n1CC(=O)N/N=C/c1ccncc1,0,0,1,53*
NC(=O)c1cn(-c2ccccc2)nc1-c1ccc(Cl)cc1,16,0,-1,1
COC(=O)C1=C(C)Nc2nnnn2C1c1cc(OC)c(OC)c(OC)c1 (centres undefined),6,0,1,51*
COCCN(CC(=O)NC1CCCCC1)C(=O)/C=C/C(=O)c1ccc(OC)cc1O,-2,0,2,49*
O=C(Cc1ccc2c(c1)OCO2)Nc1cc(Nc2ccccc2-c2ncn[nH]2)c(Cl)cn1,13,1,0,64*
O=C(Nc1ccc2oc(-c3ccccc3)nc2c1)c1cc([N+](=O)[O-])ccc1Br,20,1,0,36*
CCc1ccc(-c2nc(CSCC(=O)N3CCN(CC)CC3)c(C)o2)cc1,-7,0,0,37*
COc1cccc(C2=CC(c3ccc(OC)cc3OC)n3ncnc3N2)c1 (centres undefined),3,0,-1,40*
COC(CN(C)c1ccc(-c2ccc(O)cc2)cn1)OC,9,0,1,64*
COCc1cc(CN2CCN(C)CC2)c(O)c2ncccc12,101*,-1,0,8
CN(C)c1ccc(C2C(C#N)=C(N)N(c3cccc([N+](=O)[O-])c3)C3=C2C(=O)CC(C)(C)C3)cc1 (centres undefined),-4,0,1,-1
SMILES,MITF primary,FBW7 act,GPR151 activ,TEAD-YAP block
CC(=O)Nc1ccc(NC(=O)c2cnc(N3CCC(N4CCOCC4)CC3)s2)cc1,10,0,-1,-5
CC1=C(C(=O)Nc2cccc(F)c2)C(c2ccsc2)C2=C(CC(C)(C)CC2=O)N1 (centres undefined),0,0,-1,54*
COc1ccc2nc(NC(=O)c3ccoc3C)sc2c1,10,0,-10,59*
Oc1ccc(CCNc2nc(Nc3ccncc3)nc3c2ncn3-c2ccsc2)cc1,-16,0,-1,56*
Fc1ccc(CCn2c(C3COc4ccccc4O3)nc3ncc(-c4ccncc4)cc32)cc1 (centres undefined),2,0,2,51*
COc1cc(/C=N/O)ccc1OCc1ccc(C(=O)O)cc1,20,0,-9,94*
COC(=O)c1ccc(C)c(NS(=O)(=O)c2ccc(C)cc2)c1,-6,0,0,56*
O=C(O)CCC(=O)Nc1ccc(Oc2ccccc2Cl)cc1,-7,0,2,-2
CCSc1ncc(Cl)c(C(=O)N2CCN(c3ccccc3OC)CC2)n1,9,0,1,60*
COc1cccc(NC(=O)CSc2cn(CC(=O)N3CCOCC3)c3ccccc23)c1,0,1,0,2
CS(=O)(=O)N(CC(=O)N1CCN(c2ccccc2)CC1)c1ccc(Br)cc1,-3,0,-1,7
Cc1cccc(-n2nc3c(c2NC(=O)COc2ccc(Cl)cc2Cl)CS(=O)(=O)C3)c1C,-12,0,-1,2
CCOC(=O)c1c(C)oc2ccc(NS(=O)(=O)c3ccc(OCC)cc3)cc12,13,0,1,54*
CCc1cc(OCCCCNCCN(C)C)ccc1Cl,-38,0,2,-4
CCOC(=O)c1c(-c2ccc(OCC)cc2)csc1NC(=O)/C=C/C(=O)O,16,0,-1,48*
CCCCOc1ccc(-c2cnc(S(C)(=O)=O)nc2)cc1,0,0,2,46*
O=C(NCC1CCCO1)c1cc(Br)ccc1Cl (centres undefined),3,0,3,12
O=C(CC(=O)N/N=C/c1ccc([N+](=O)[O-])cc1)N/N=C/c1ccc([N+](=O)[O-])cc1,-3,0,0,4
OC[C@@H]1CCCN1c1ccnc2c(-c3ccc(F)cc3)cnn12,2,0,-2,74*
NC(=O)COC(=O)c1cc(Cl)cc(Cl)c1N,-1,0,-1,0
CCOc1cc(N2CCOCC2)c(OCC)cc1NS(=O)(=O)c1ccc(F)c(F)c1,-8,0,-2,35*
O=C(Nc1ccccc1Cl)c1ccccc1[N+](=O)[O-],-8,0,0,1
COc1ccc(N2C(C(C)=O)=NN(c3ccc(Cl)cc3)C2c2ccc(OCc3ccc(Cl)cc3)c(OC)c2)cc1 (centres undefined),13,0,0,-6
CCOC(=O)C1(CCc2ccccc2)CCN(C(=O)CN2CCCC2=O)CC1,3,0,-1,7
Cc1ccc(C2=CC(c3cccc(Br)c3)n3nnnc3N2)cc1C (centres undefined),7,0,0,12
CN(C)S(=O)(=O)c1ccc(C(=O)NC(=S)Nc2ccc(-c3nc4ccccc4[nH]3)cc2)cc1,-17,3.9*,-2,-28
COc1ccc(CCC(=O)N2CCC3(CC2)OCc2ccccc2O3)cc1OC,8,0,-1,40*
CCCCSc1nnc2c(n1)OC(c1ccccc1OC)Nc1ccccc1-2 (centres undefined),0,0,-2,-9
CC(=O)Nc1ccc2oc(-c3ccccc3F)nc2c1,9,0,-1,1

# Source: PubChem (The Scripps Research Institute Molecular Screening Center)
